Laboratory results from paper PMC11006913.
Numbering of substitutions follows the chain as printed.

How the values were obtained:
Assay in all cases: PBM; 200 nM protein, PBS
Conditions in all cases: dsDNA, one strand shown
HOXB9 [1] = biological target: HOXB9 (Homo sapiens, UniProt P17482 171-250, T197M)
HOXC10 [2] = biological target: HOXC10 (Homo sapiens, UniProt Q9NYD6 254-340)
HOXB9 [3] = biological target: HOXB9 (Homo sapiens, UniProt P17482 171-250)
HOXD13 [4] = biological target: HOXD13 (Homo sapiens, UniProt P35453 263-343, T313R)
HOXD13 (Homo sapiens, UniProt P35453 263-343, T313R), sequence (P35453 263-343 T313R): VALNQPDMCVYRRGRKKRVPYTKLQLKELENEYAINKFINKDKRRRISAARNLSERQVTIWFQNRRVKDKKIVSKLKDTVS

HOXC9 [5] = biological target: HOXC9 (Homo sapiens, UniProt P31274 178-260, R193K)
HOXC9 (Homo sapiens, UniProt P31274 178-260, R193K), sequence (P31274 178-260 R193K): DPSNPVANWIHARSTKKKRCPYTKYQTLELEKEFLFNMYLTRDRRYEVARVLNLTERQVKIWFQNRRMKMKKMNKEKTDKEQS

HOXD13 [6] = biological target: HOXD13 (Homo sapiens, UniProt P35453 263-343)
HOXD13 (Homo sapiens, UniProt P35453 263-343), sequence (P35453 263-343): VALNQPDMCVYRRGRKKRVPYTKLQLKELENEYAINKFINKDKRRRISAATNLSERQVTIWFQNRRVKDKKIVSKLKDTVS

HOXC10 [7] = biological target: HOXC10 (Homo sapiens, UniProt Q9NYD6 254-340, K271E)
HOXC10 (Homo sapiens, UniProt Q9NYD6 254-340, K271E), sequence (Q9NYD6 254-340 K271E): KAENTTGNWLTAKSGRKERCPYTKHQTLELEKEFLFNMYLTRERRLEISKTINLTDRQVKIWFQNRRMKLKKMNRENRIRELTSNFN

HOXD13 [8] = biological target: HOXD13 (Homo sapiens, UniProt P35453 263-343, T313A)
HOXD13 (Homo sapiens, UniProt P35453 263-343, T313A), sequence (P35453 263-343 T313A): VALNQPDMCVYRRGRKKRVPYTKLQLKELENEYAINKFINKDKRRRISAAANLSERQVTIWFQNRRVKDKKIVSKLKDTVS

HOXB9 [9] = biological target: HOXB9 (Homo sapiens, UniProt P17482 171-250, R186Q)
HOXB9 (Homo sapiens, UniProt P17482 171-250, R186Q), sequence (P17482 171-250 R186Q): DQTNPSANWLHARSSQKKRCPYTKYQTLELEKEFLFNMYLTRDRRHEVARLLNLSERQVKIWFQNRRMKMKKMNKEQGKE

HOXC9 [10] = biological target: HOXC9 (Homo sapiens, UniProt P31274 178-260, R222W)
HOXC9 (Homo sapiens, UniProt P31274 178-260, R222W), sequence (P31274 178-260 R222W): as the sequence (P31274 178-260 R193K) above, with K16R, R45W counted along it

NKX3-2 [11] = biological target: NKX3-2 (Homo sapiens, UniProt P78367 192-278, P234S)
NKX3-2 (Homo sapiens, UniProt P78367 192-278, P234S), sequence (P78367 192-278 P234S): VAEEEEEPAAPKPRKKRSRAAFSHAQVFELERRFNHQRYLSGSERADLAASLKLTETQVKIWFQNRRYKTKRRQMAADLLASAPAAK

NKX3-2 [12] = biological target: NKX3-2 (Homo sapiens, UniProt P78367 192-278)
NKX3-2 (Homo sapiens, UniProt P78367 192-278), sequence (P78367 192-278): as the sequence (P78367 192-278 P234S) above, with S43P counted along it

PAX4 [13] = biological target: T1, PAX4 (Homo sapiens, UniProt O43316 9-242, R200K)
T1 sequence: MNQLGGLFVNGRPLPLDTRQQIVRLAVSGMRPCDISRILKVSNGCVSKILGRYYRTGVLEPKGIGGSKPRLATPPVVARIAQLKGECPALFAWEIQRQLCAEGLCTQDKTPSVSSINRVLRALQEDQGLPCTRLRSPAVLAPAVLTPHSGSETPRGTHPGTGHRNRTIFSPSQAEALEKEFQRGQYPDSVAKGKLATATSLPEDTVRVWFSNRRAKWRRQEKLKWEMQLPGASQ

PAX4 [14] = biological target: T2, PAX4 (Homo sapiens, UniProt O43316 9-242)
T2 sequence: T1 sequence with K192R

PAX4 [15] = biological target: T3, PAX4 (Homo sapiens, UniProt O43316 9-242, R200Q)
T3 sequence: T1 sequence with K192Q

PAX4 [16] = biological target: T4, PAX4 (Homo sapiens, UniProt O43316 9-242, F177V)
T4 sequence: T1 sequence with F169V, K192R

PAX4 [17] = biological target: T5, PAX4 (Homo sapiens, UniProt O43316 9-242, F177Y)
T5 sequence: T1 sequence with F169Y, K192R

PAX4 [18] = biological target: T6, PAX4 (Homo sapiens, UniProt O43316 9-242, R227W)
T6 sequence: T1 sequence with K192R, R219W

HOXB6 [19] = biological target: HOXB6 (Homo sapiens, UniProt P17509 132-218, K202E)
HOXB6 (Homo sapiens, UniProt P17509 132-218, K202E), sequence (P17509 132-218 K202E): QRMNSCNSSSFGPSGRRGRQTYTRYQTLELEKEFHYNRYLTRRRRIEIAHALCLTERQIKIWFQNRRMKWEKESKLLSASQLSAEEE

PROP1 [20] = biological target: PROP1 (Homo sapiens, UniProt O75360 56-141)
PROP1 (Homo sapiens, UniProt O75360 56-141), sequence (O75360 56-141): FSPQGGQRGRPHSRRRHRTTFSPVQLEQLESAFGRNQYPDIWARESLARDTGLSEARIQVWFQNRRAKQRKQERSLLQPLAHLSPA

PROP1 [21] = biological target: PROP1 (Homo sapiens, UniProt O75360 56-141, R99H)
PROP1 (Homo sapiens, UniProt O75360 56-141, R99H), sequence (O75360 56-141 R99H): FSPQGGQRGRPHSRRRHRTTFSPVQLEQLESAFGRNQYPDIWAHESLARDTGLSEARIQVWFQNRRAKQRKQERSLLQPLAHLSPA

PROP1 [22] = biological target: PROP1 (Homo sapiens, UniProt O75360 56-141, F88S)
PROP1 (Homo sapiens, UniProt O75360 56-141, F88S), sequence (O75360 56-141 F88S): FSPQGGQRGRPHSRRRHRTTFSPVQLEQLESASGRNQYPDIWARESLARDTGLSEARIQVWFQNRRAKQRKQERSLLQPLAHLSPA

HOXB6 [23] = biological target: HOXB6 (Homo sapiens, UniProt P17509 132-218)
HOXB6 (Homo sapiens, UniProt P17509 132-218), sequence (P17509 132-218): as the sequence (P17509 132-218 K202E) above, with E71K counted along it

HOXA7 [24] = biological target: HOXA7 (Homo sapiens, UniProt P31268 116-202)
HOXA7 (Homo sapiens, UniProt P31268 116-202), sequence (P31268 116-202): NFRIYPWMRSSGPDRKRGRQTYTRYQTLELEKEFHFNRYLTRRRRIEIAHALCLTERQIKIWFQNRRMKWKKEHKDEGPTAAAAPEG

HOXA7 [25] = biological target: HOXA7 (Homo sapiens, UniProt P31268 116-202, W177C)
HOXA7 (Homo sapiens, UniProt P31268 116-202, W177C), sequence (P31268 116-202 W177C): as the sequence (P31268 116-202) above, with W62C counted along it

HOXA2 [26] = biological target: HOXA2 (Homo sapiens, UniProt O43364 129-215, R185T)
HOXA2 (Homo sapiens, UniProt O43364 129-215, R185T), sequence (O43364 129-215 R185T): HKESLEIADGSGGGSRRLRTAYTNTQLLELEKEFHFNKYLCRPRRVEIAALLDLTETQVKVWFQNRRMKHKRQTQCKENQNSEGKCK

ALX3 [27] = biological target: ALX3 (Homo sapiens, UniProt O95076 139-225, N203Q)
ALX3 (Homo sapiens, UniProt O95076 139-225, N203Q), sequence (O95076 139-225 N203Q): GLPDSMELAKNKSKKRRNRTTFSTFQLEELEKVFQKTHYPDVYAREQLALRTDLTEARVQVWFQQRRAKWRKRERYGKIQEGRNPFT

HOXA2 [28] = biological target: HOXA2 (Homo sapiens, UniProt O43364 129-215, R185K)
HOXA2 (Homo sapiens, UniProt O43364 129-215, R185K), sequence (O43364 129-215 R185K): as the sequence (O43364 129-215 R185T) above, with T57K counted along it

ALX3 [29] = biological target: ALX3 (Homo sapiens, UniProt O95076 139-225)
ALX3 (Homo sapiens, UniProt O95076 139-225), sequence (O95076 139-225): as the sequence (O95076 139-225 N203Q) above, with Q65N counted along it

ALX3 [30] = biological target: ALX3 (Homo sapiens, UniProt O95076 139-225, L168Q)
ALX3 (Homo sapiens, UniProt O95076 139-225, L168Q), sequence (O95076 139-225 L168Q): as the sequence (O95076 139-225 N203Q) above, with L30Q, Q65N counted along it

ALX3 [31] = biological target: ALX3 (Homo sapiens, UniProt O95076 139-225, L168V)
ALX3 (Homo sapiens, UniProt O95076 139-225, L168V), sequence (O95076 139-225 L168V): as the sequence (O95076 139-225 N203Q) above, with L30V, Q65N counted along it

HOXA2 [32] = biological target: HOXA2 (Homo sapiens, UniProt O43364 129-215, Y150S)
HOXA2 (Homo sapiens, UniProt O43364 129-215, Y150S), sequence (O43364 129-215 Y150S): as the sequence (O43364 129-215 R185T) above, with Y22S, T57R counted along it

ALX3 [33] = biological target: ALX3 (Homo sapiens, UniProt O95076 139-225, N203S)
ALX3 (Homo sapiens, UniProt O95076 139-225, N203S), sequence (O95076 139-225 N203S): as the sequence (O95076 139-225 N203Q) above, with Q65S counted along it

HOXA2 [34] = biological target: HOXA2 (Homo sapiens, UniProt O43364 129-215)
HOXA2 (Homo sapiens, UniProt O43364 129-215), sequence (O43364 129-215): as the sequence (O43364 129-215 R185T) above, with T57R counted along it

PRRX1 = PRRX1 (Homo sapiens, UniProt P54821 80-166, F113S)
PRRX1, sequence (P54821 80-166 F113S): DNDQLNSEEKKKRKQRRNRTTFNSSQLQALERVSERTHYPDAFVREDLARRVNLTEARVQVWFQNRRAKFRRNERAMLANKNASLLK

HOXC9 [35] = biological target: HOXC9 (Homo sapiens, UniProt P31274 178-260, K195R)
HOXC9 (Homo sapiens, UniProt P31274 178-260, K195R), sequence (P31274 178-260 K195R): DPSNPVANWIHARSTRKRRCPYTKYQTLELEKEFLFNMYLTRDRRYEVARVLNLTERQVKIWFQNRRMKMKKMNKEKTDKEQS

HOXC9 [36] = biological target: HOXC9 (Homo sapiens, UniProt P31274 178-260)
HOXC9 (Homo sapiens, UniProt P31274 178-260), sequence (P31274 178-260): as the sequence (P31274 178-260 R193K) above, with K16R counted along it

HOXB9 (Homo sapiens, UniProt P17482 171-250, T197M), sequence (P17482 171-250 T197M): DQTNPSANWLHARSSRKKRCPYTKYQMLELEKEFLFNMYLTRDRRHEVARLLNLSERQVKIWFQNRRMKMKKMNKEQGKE
HOXB9 (Homo sapiens, UniProt P17482 171-250), sequence (P17482 171-250): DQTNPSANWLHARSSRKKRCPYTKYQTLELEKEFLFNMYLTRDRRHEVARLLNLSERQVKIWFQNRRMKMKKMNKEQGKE
HOXC10 (Homo sapiens, UniProt Q9NYD6 254-340), sequence (Q9NYD6 254-340): as the sequence (Q9NYD6 254-340 K271E) above, with E18K counted along it

ATAAAATA
binding signal (HOXB9 [1]): 9.86 upbm affinity estimate (log intensity, higher = more binding, comparable within an allelic series)
binding signal (HOXC10 [2]): 12.3 upbm affinity estimate (log intensity, higher = more binding, comparable within an allelic series)
binding signal (HOXB9 [3]): 11.8 upbm affinity estimate (log intensity, higher = more binding, comparable within an allelic series)
binding signal (HOXD13 [4]): 10.8 upbm affinity estimate (log intensity, higher = more binding, comparable within an allelic series)
binding signal (HOXC9 [5]): 12.5 upbm affinity estimate (log intensity, higher = more binding, comparable within an allelic series)
binding signal (HOXD13 [6]): 11.8 upbm affinity estimate (log intensity, higher = more binding, comparable within an allelic series)
binding signal (HOXC10 [7]): 11.7 upbm affinity estimate (log intensity, higher = more binding, comparable within an allelic series)
binding signal (HOXD13 [8]): 11.6 upbm affinity estimate (log intensity, higher = more binding, comparable within an allelic series)
binding signal (HOXB9 [9]): 11.4 upbm affinity estimate (log intensity, higher = more binding, comparable within an allelic series)
binding signal (HOXC9 [10]): 11.3 upbm affinity estimate (log intensity, higher = more binding, comparable within an allelic series)

GGCAGACC
binding signal (HOXB9 [1]): 8.55 upbm affinity estimate (log intensity, higher = more binding, comparable within an allelic series)
binding signal (HOXC10 [2]): 10.1 upbm affinity estimate (log intensity, higher = more binding, comparable within an allelic series)
binding signal (HOXB9 [3]): 8.57 upbm affinity estimate (log intensity, higher = more binding, comparable within an allelic series)
binding signal (HOXC10 [7]): 10.1 upbm affinity estimate (log intensity, higher = more binding, comparable within an allelic series)
binding signal (HOXB9 [9]): 8.65 upbm affinity estimate (log intensity, higher = more binding, comparable within an allelic series)
binding signal (NKX3-2 [11]): 10.4 upbm affinity estimate (log intensity, higher = more binding, comparable within an allelic series)
binding signal (NKX3-2 [12]): 10.3 upbm affinity estimate (log intensity, higher = more binding, comparable within an allelic series)

CCCGCGGC
binding signal (HOXB9 [1]): 8.53 upbm affinity estimate (log intensity, higher = more binding, comparable within an allelic series)
binding signal (PAX4 [13]): 9.28 upbm affinity estimate (log intensity, higher = more binding, comparable within an allelic series)
binding signal (PAX4 [14]): 9.32 upbm affinity estimate (log intensity, higher = more binding, comparable within an allelic series)
binding signal (HOXB9 [3]): 8.39 upbm affinity estimate (log intensity, higher = more binding, comparable within an allelic series)
binding signal (PAX4 [15]): 9.34 upbm affinity estimate (log intensity, higher = more binding, comparable within an allelic series)
binding signal (PAX4 [16]): 9.09 upbm affinity estimate (log intensity, higher = more binding, comparable within an allelic series)
binding signal (PAX4 [17]): 9.18 upbm affinity estimate (log intensity, higher = more binding, comparable within an allelic series)
binding signal (HOXB9 [9]): 8.48 upbm affinity estimate (log intensity, higher = more binding, comparable within an allelic series)
binding signal (PAX4 [18]): 9.24 upbm affinity estimate (log intensity, higher = more binding, comparable within an allelic series)

GGTGGAGA
binding signal (HOXB9 [1]): 8.58 upbm affinity estimate (log intensity, higher = more binding, comparable within an allelic series)
binding signal (HOXB6 [19]): 9.03 upbm affinity estimate (log intensity, higher = more binding, comparable within an allelic series)
binding signal (HOXB9 [3]): 8.51 upbm affinity estimate (log intensity, higher = more binding, comparable within an allelic series)
binding signal (PROP1 [20]): 6.89 upbm affinity estimate (log intensity, higher = more binding, comparable within an allelic series)
binding signal (PROP1 [21]): 6.82 upbm affinity estimate (log intensity, higher = more binding, comparable within an allelic series)
binding signal (HOXB9 [9]): 8.56 upbm affinity estimate (log intensity, higher = more binding, comparable within an allelic series)
binding signal (PROP1 [22]): 6.65 upbm affinity estimate (log intensity, higher = more binding, comparable within an allelic series)
binding signal (HOXB6 [23]): 9.09 upbm affinity estimate (log intensity, higher = more binding, comparable within an allelic series)

CTAGGCTC
binding signal (HOXB9 [1]): 8.49 upbm affinity estimate (log intensity, higher = more binding, comparable within an allelic series)
binding signal (HOXA7 [24]): 8.33 upbm affinity estimate (log intensity, higher = more binding, comparable within an allelic series)
binding signal (HOXB9 [3]): 8.52 upbm affinity estimate (log intensity, higher = more binding, comparable within an allelic series)
binding signal (HOXB9 [9]): 8.53 upbm affinity estimate (log intensity, higher = more binding, comparable within an allelic series)
binding signal (HOXA7 [25]): 8.41 upbm affinity estimate (log intensity, higher = more binding, comparable within an allelic series)

AGGCCCCC
binding signal (HOXB9 [1]): 8.34 upbm affinity estimate (log intensity, higher = more binding, comparable within an allelic series)
binding signal (PAX4 [13]): 9.04 upbm affinity estimate (log intensity, higher = more binding, comparable within an allelic series)
binding signal (PAX4 [14]): 9.05 upbm affinity estimate (log intensity, higher = more binding, comparable within an allelic series)
binding signal (HOXA2 [26]): 7.07 upbm affinity estimate (log intensity, higher = more binding, comparable within an allelic series)
binding signal (HOXB9 [3]): 8.29 upbm affinity estimate (log intensity, higher = more binding, comparable within an allelic series)
binding signal (ALX3 [27]): 7.63 upbm affinity estimate (log intensity, higher = more binding, comparable within an allelic series)
binding signal (PAX4 [15]): 9.09 upbm affinity estimate (log intensity, higher = more binding, comparable within an allelic series)
binding signal (HOXA2 [28]): 9.91 upbm affinity estimate (log intensity, higher = more binding, comparable within an allelic series)
binding signal (PAX4 [16]): 8.99 upbm affinity estimate (log intensity, higher = more binding, comparable within an allelic series)
binding signal (ALX3 [29]): 7.61 upbm affinity estimate (log intensity, higher = more binding, comparable within an allelic series)
binding signal (PAX4 [17]): 8.97 upbm affinity estimate (log intensity, higher = more binding, comparable within an allelic series)
binding signal (ALX3 [30]): 7.47 upbm affinity estimate (log intensity, higher = more binding, comparable within an allelic series)
binding signal (HOXB9 [9]): 8.32 upbm affinity estimate (log intensity, higher = more binding, comparable within an allelic series)
binding signal (ALX3 [31]): 7.5 upbm affinity estimate (log intensity, higher = more binding, comparable within an allelic series)
binding signal (PAX4 [18]): 9.06 upbm affinity estimate (log intensity, higher = more binding, comparable within an allelic series)
binding signal (HOXA2 [32]): 10.2 upbm affinity estimate (log intensity, higher = more binding, comparable within an allelic series)
binding signal (ALX3 [33]): 7.61 upbm affinity estimate (log intensity, higher = more binding, comparable within an allelic series)
binding signal (HOXA2 [34]): 7.21 upbm affinity estimate (log intensity, higher = more binding, comparable within an allelic series)

AATTATAT
binding signal (HOXB9 [1]): 9.99 upbm affinity estimate (log intensity, higher = more binding, comparable within an allelic series)
binding signal (PRRX1): 11.1 upbm affinity estimate (log intensity, higher = more binding, comparable within an allelic series)
binding signal (HOXB6 [19]): 9.99 upbm affinity estimate (log intensity, higher = more binding, comparable within an allelic series)

CCCGATGC
binding signal (HOXB9 [1]): 8.47 upbm affinity estimate (log intensity, higher = more binding, comparable within an allelic series)
binding signal (HOXC9 [35]): 9.5 upbm affinity estimate (log intensity, higher = more binding, comparable within an allelic series)
binding signal (HOXB9 [3]): 8.13 upbm affinity estimate (log intensity, higher = more binding, comparable within an allelic series)
binding signal (HOXC9 [36]): 9.57 upbm affinity estimate (log intensity, higher = more binding, comparable within an allelic series)
binding signal (HOXD13 [4]): 9.52 upbm affinity estimate (log intensity, higher = more binding, comparable within an allelic series)
binding signal (HOXC9 [5]): 9.49 upbm affinity estimate (log intensity, higher = more binding, comparable within an allelic series)
binding signal (HOXD13 [6]): 9.47 upbm affinity estimate (log intensity, higher = more binding, comparable within an allelic series)
binding signal (HOXD13 [8]): 9.71 upbm affinity estimate (log intensity, higher = more binding, comparable within an allelic series)
binding signal (HOXB9 [9]): 8.19 upbm affinity estimate (log intensity, higher = more binding, comparable within an allelic series)
binding signal (HOXC9 [10]): 9.68 upbm affinity estimate (log intensity, higher = more binding, comparable within an allelic series)
